Among the data in PubChem BioAssay (NCATS) are Potency and viability values, retold here.

The target of test [1] is Aldehyde dehydrogenase, mitochondrial (Homo sapiens) (UniProt P05091). The test is described as follows: qHTS for Inhibitors of the Aldehyde Dehydrogenase Family (ALDH2) Primary screen (AID 2061308).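 Further: plate controls were vehicle for no effect and reference inhibitor for full effect; nearly all actives have a fitted effect of over 55% in size.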 The settings on record: ALDH2 enzyme inhibition qHTS, 1536-well; series mostly up to 56 µM.
Test [2] addresses Retinaldehyde dehydrogenase 3 (Homo sapiens) (UniProt P47895). Description: qHTS for Inhibitors of the Aldehyde Dehydrogenase Family (ALDH1A3) Primary screen (AID 2061315).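 Further: plate controls were DMSO vehicle for no effect and reference inhibitor for full effect.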 The settings on record: ALDH inhibition qHTS; series mostly up to 56 µM. In general terms: Quantitative high-throughput screening tests each substance at several concentrations.
The nature of test [3]: BET inhibitor-based combinations targeting novel dependencies in MECOM-rearranged (r) AML: SET-2 cell line (AID 2202231). Further: nearly all actives have a fitted effect of over 35% in size. Further: potency means the concentration at half of the fitted maximal effect.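 On viability: plate controls were DMSO treated cells for no effect and wells without cells for full effect.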 The settings on record: SET-2 AML cells viability, CellTiter-Glo luminescence, 48 h; viability: stronger effect = lower value, concentration not given here. The essentials:
(§1)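 Viability of cells (500 per well) is scored by luminescent CellTiter-Glo at 48 hr post-dosing. Eleven-point titrations are normalized to DMSO and empty controls and reduced to AUC values.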

Test [4] can be described thus: BET inhibitor-based combinations targeting novel dependencies in MECOM-rearranged (r) AML: OCI-AML3 cell line (AID 2202232). Further: nearly all actives have a fitted effect of over 35% in size. Further: potency means the concentration at half of the fitted maximal effect. The settings on record: CellTiter-Glo luminescence, 48 h; Potency: OCI-AML3 viability; series mostly up to 46 µM. The essentials:
as §1

The nature of test [5]: BET inhibitor-based combinations targeting novel dependencies in MECOM-rearranged (r) AML: MV-4-11 cell line (AID 2202233). Further: nearly all actives have a fitted effect of over 45% in size. Further: potency means the concentration at half of the fitted maximal effect. The following applies: MV-4-11 AML viability, CellTiter-Glo luminescence, 48 h; series mostly up to 46 µM. In outline:
(§2)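 Using pin-tool transfer, drugs were added in 11 doses to cells (500/well), incubated 48 hr, and assessed with CellTiter-Glo. Z-AUC is a mean-centring transformation applied separately to each screened line.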

A short description of test [6]: BET inhibitor-based combinations targeting novel dependencies in MECOM-rearranged (r) AML: HNT-34 cell line (AID 2202234). Further: nearly all actives have a fitted effect of over 35% in size. Further: potency means the concentration at half of the fitted maximal effect. The following applies: HNT-34 AML viability, CellTiter-Glo luminescence, 48 h; series mostly up to 46 µM. The essentials: as §2
Test [7] in a line: BET inhibitor-based combinations targeting novel dependencies in MECOM-rearranged (r) AML: UCSD-AML1 cell line (AID 2202235). Further: nearly all actives have a fitted effect of over 40% in size. Further: potency means the concentration at half of the fitted maximal effect. The settings on record: UCSD-AML1 AML cells viability, CellTiter-Glo, 48 h; series mostly up to 46 µM. The essentials:
as §2
(In ATP-based viability assays light output follows the ATP content of the culture.)

Test [8] is described as follows: BET inhibitor-based combinations targeting novel dependencies in MECOM-rearranged (r) AML: AML-191 cell line (AID 2202236; further: nearly all actives have a fitted effect of over 35% in size; further: potency means the concentration at half of the fitted maximal effect). The following applies: AML-191 viability, CellTiter-Glo luminescence, 48 h; series mostly up to 46 µM. The essentials:
as §1

A short description of test [9]: BET inhibitor-based combinations targeting novel dependencies in MECOM-rearranged (r) AML: AML-194 cell line (AID 2202237; further: nearly all actives have a fitted effect of over 40% in size; further: potency means the concentration at half of the fitted maximal effect). The settings on record: AML-194 (MECOM-r AML) viability, CellTiter-Glo, 48 h; series mostly up to 46 µM. In outline:
as §1

The target in test [10] is Aldehyde dehydrogenase 1A1 (Homo sapiens) (UniProt P00352). The test is described as follows: qHTS for Inhibitors of the Aldehyde Dehydrogenase Family (ALDH1A1) Confirmatory screens (AID 2061316). Further: nearly all actives have a fitted effect of over 65% in size. Further: potency means the concentration at half of the fitted maximal effect. The following applies: ALDH inhibition qHTS; series mostly up to 47.3 µM.

Results filed as inconclusive are left out. A number with no mark means an inactive call. Calls of active or inactive are those of the source. The call rests on the fitted dose curve; in most records, active means well fitted curve in the direction sought with a large enough effect; inconclusive means small, poorly fitted or top-dose-only effect, or another doubt; inactive means no such curve, though single readings can be large; an effect the other way counts as inactive or inconclusive.

Usually viability stands for a read-out of living cells in per cent, often relative to untreated cells. On to `CCCCCCCCCCCCCCCCOCCCOP(=O)(O)COC(CO)Cn1ccc(N)nc1=O` (stereo unspecified), for which the Potency entry in test [1], in [2], in test [5], in test [6], in test [8] and in [9] was “inactive” throughout. Also, the viability in test [3] is 118%. In addition, the Potency in [4] was 20.9 µM (active); in test [7], 10.5 µM (active).
Take `COc1ccc(OC)c(-c2nnc3ccc(-c4ccc(OC)c(O[C@@H]5CCOC5)c4)nn23)c1`: the Potency entry in test [1] and in test [2] was “inactive” throughout. For the same compound, the Potency in test [3] was 8.33 µM (active); in [4], 4.17 µM (active); in test [5] it was 5.25 µM (active); in test [6] it was 1.05 µM (active); in test [8], 2.35 µM (active); in test [9] it was 2.35 µM (active).
`CN1CCN(C(=O)c2ccc(-c3cnc4c(O)ccc(C(=O)O)c4c3)cc2)CC1`: the Potency result in test [1], in [2] and in [10] was “inactive” each time.
For the compound `CCn1cc(-c2ccnc3[nH]c(-c4cccc(CN(C)C)c4)cc23)c(-c2ccc(NC(=O)N(C)C)cc2)n1`, the Potency entry in test [1] and in [2] was “inactive” throughout. In addition, the Potency in [3] was 16.6 µM (active); in [4], 8.33 µM (active); in [5], 0.186 µM (active); in test [6], 3.32 µM (active); in test [7] it was 4.17 µM (active); in [9] it was 5.9 µM (active).
As to `Nc1ccc(C(=O)c2cc3c(ccc4ccccc43)[nH]2)cc1`, the Potency result in [1] and in test [2] was “inactive” throughout. Also, the Potency in test [3] is 30.3 µM (active); in test [4] it was 6.79 µM (active); in [5] it was 3.82 µM (active); in test [6], 2.41 µM (active); in test [7] it was 2.7 µM (active); in test [8], 1.52 µM (active). Moreover, the Potency in test [9] was 2.41 µM (active).
On to `O=C(CO)N1CCC(c2[nH]nc(-c3ccc(Cl)cc3)c2-c2ccncn2)CC1`, for which the Potency entry in test [1], in test [2], in test [4], in [5], in test [7] and in [8] was “inactive” in each case. For the same compound, in test [9], the Potency result is “inactive”. Moreover, in [3], the viability was 101%.
As to `Fc1ccc(NC(=S)Nc2nnc(-c3ccncc3)s2)cc1C(F)(F)F`, the Potency entry in test [1] and in test [2] was “inactive” each time. In test [10], the Potency was 5.04 µM (active).
For `C[C@H]1[C@H](O)O[C@@H]2O[C@@]3(C)CC[C@H]4[C@H](C)CC[C@@H]1[C@@]24OO3`, the Potency entry in [1] and in [2] was “inactive” each time. The Potency was 1.32 µM (active) in test [3]; 1.18 µM (active) in test [4]; 0.662 µM (active) in test [5]; 1.18 µM (active) in [6]; 3.32 µM (active) in [7]; 2.95 µM (active) in [8]. In addition, the Potency in [9] was 4.68 µM (active).
With `Cc1cc(-c2nc3cc(F)ccc3s2)ccc1NC(=O)[C@@H](N)CCCCN`, the Potency entry in [1] and in [2] was “inactive” in each case. Moreover, the Potency in test [3] is 13.2 µM (active); in test [4], 14.8 µM (active); in [5] it was 13.2 µM (active); in test [9], 16.6 µM (active).
Consider `O=c1c2ccccc2nc2sc(Nc3ccc4c(c3)OCO4)nn12`, for which the Potency result in test [1] and in test [2] was “inactive” each time. In addition, the Potency in test [10] is 5.04 µM (active).
For the compound `Cc1nc(-c2cn3c(n2)-c2ccc(-c4cnn(C(C)(C)C(N)=O)c4)cc2OCC3)n(C(C)C)n1`, the Potency entry in test [1] and in test [2] was “inactive” throughout. Further, the Potency in [3] was 23.5 µM (active); in [4], 0.742 µM (active); in [5], 5.25 µM (active); in test [6], 16.6 µM (active); in [7], 0.209 µM (active).
As for `C=CC(=O)Nc1ccc2ncnc(Nc3ccc(OCc4cccc(F)c4)c(Cl)c3)c2c1`, the Potency result in test [1] and in [2] was “inactive” throughout. Further, the Potency in test [3] was 10.5 µM (active); in test [4], 5.9 µM (active); in test [5] it was 6.61 µM (active); in [6] it was 6.61 µM (active); in [7], 7.42 µM (active); in [8], 7.42 µM (active). Also, the Potency in test [9] is 8.33 µM (active).
With `CC(C)c1c(-c2ccccc2)nc2c(C#N)c[nH]n2c1=O`, the Potency result in [1], in [2], in test [4], in [5], in [6] and in [7] was “inactive” each time. The Potency entry in [8] and in test [9] was “inactive” each time. Also, the viability in test [3] was 118%.
As to `C=CC(=O)N1CCC(Oc2cc3c(Nc4ccc(Cl)c(Cl)c4F)ncnc3cc2OC)CC1`, the Potency result in test [1] and in test [2] was “inactive” in each case. Also, the Potency in [3] was 20.9 µM (active); in [4], 13.2 µM (active); in [5], 10.5 µM (active); in test [6], 16.6 µM (active).
On to `C[C@@H]1COCCN1c1cc(C2(S(C)(=N)=O)CC2)nc(-c2ccnc3[nH]ccc23)n1` (stereo partly specified), for which the Potency result in [1] and in test [2] was “inactive” each time. Besides, the Potency is 2.63 µM (active) in [3]; 1.86 µM (active) in [4]; 2.35 µM (active) in test [5]; 4.68 µM (active) in [6]; 2.63 µM (active) in test [8]; 5.25 µM (active) in test [9].
As to `C[C@H]1[C@H](C)CC[C@]2(C(=O)O)CC[C@]3(C)C(=CC[C@@H]4[C@@]5(C)C[C@@H](O)[C@H](O)[C@@](C)(CO)[C@@H]5CC[C@]43C)[C@H]12`, the Potency result in test [1], in [2], in test [4], in test [5], in [6] and in test [8] was “inactive” in each case. The Potency entry in [9] was “inactive”. Further, the viability in test [3] is 104%.
`Cc1ccc(N[S+](=O)([O-])c2cc3c(cc2NC2CC2)NC(=O)CC3)cc1C`: the Potency entry in test [1] and in test [2] was “inactive” in each case. In addition, the Potency in [10] was 28.3 µM (active).
As to `O=C(O)C1(Cc2cccc(Nc3nccs3)n2)CCC(Oc2cccc(Cl)c2F)CC1` (stereo unspecified), the Potency entry in [1] and in test [2] was “inactive” in each case. In addition, the Potency is 1.66 µM (active) in [3], 0.662 µM (active) in test [4], 1.32 µM (active) in test [5] and 0.468 µM (active) in [6].
Regarding `Cc1c(F)ccc(C(=O)Nc2cc([N+](=O)[O-])ccc2N2CCN(C)CC2)c1Cl`, the Potency result in [1], in test [2], in test [4], in [6], in test [7] and in test [8] was “inactive” in each case. Further, in [9], the Potency result was “inactive”. The viability in [3] was 110%. In addition, the Potency in test [5] was 3.32 µM (active).
